From PubChem BioAssay
HCT116 PTEN-null: suppresses growth of cells with PTEN deletion; HCT116 PTEN-null viability, CellTiter-Glo, 60 h; hits give low values; viability, % at 10 µM; hit rate 1.2% among 140,000; AID 827;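 active = viability at or below a set limit, 4 SD under the median of all tested compounds, cut at about 3.7% in these data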;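 also: PTEN knockout HCT116 line with beta catenin targeted HCT116 as companion control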
INS promoter inh: TRM-6 insulin promoter activity inhibition; TRM-6 cells (human fetal islet line), insulin promoter-eGFP reporter, imaging; reporter expression induced with tamoxifen; hit rate 0.9% among 130,000; inhibition, % at 2 µM;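 active = inhibition above the mean plus 3 SD, with well images judged a real hit on visual review, cut at about 60% in these data, passing the limit was not always enough; inconclusive = inhibition over the cutoff but images rejected on review; inactive = inhibition not above the cutoff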
L major viab: reduces viability of Leishmania major promastigotes; inhibition, % at 10 µM; resazurin fluorescence viability; AID 1063; hit rate 9% among 200,000; in the data active = inhibition above about 50%;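 also: promastigotes grown with compound for 44 hours at 28 °C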
Autophagy mod: modulators of autophagy. MEF GFP-LC3 puncta imaging; test concentration mostly 10 µM. calls only at 10 µM (by protocol). hit rate 0.98% among 190,000;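 active = percentage of spot-positive cells more than 3 SD above its plate mean, without a fluorescence outlier flag or 80% toxicity; inconclusive = no clear call, values can overlap the other calls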;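 also: spot-positive cell cutoff set from DMSO-treated cells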
HCT116 bCat-KO: beta-catenin-lacking colon tumor cell growth suppression. HCT116 beta-catenin knockout viability, CellTiter-Glo, 60 h; hits give low values. viability, % at 10 µM. hit rate 1.5% among 140,000;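 active = viability at or under a set limit, the compound median less 4 SD, cut at about 6% in these data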;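 also: 0% = Hyamine 1622 control at 20 µM and 100% = untreated cell control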
Insulin prom up: MIN6 insulin promoter up-regulation | MIN6 insulin promoter-GFP reporter, high-content imaging; hits give high values | AID 1625 | hit rate 0.3% among 190,000 | z-score at 5 µM;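 active = z-score above 3 at 5 µM with at least 500 cells counted in the well; inconclusive = wells under 500 cells, flagged as cytotoxic or low count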
* hit, by the source's call; i = inactive; ? = inconclusive; · = not tested or not shown; + = active, no number. This is a sample that favours compounds with a hit; in the whole collection about 9.6% have one here.

SMILES	HCT116 PTEN-null	INS promoter inh	L major viab	Autophagy mod	HCT116 bCat-KO	Insulin prom up
CCCCc1nc2ccccc2c(=O)n1NC(=O)c1c(O)c2ccccc2n(C)c1=O	·	11	73*	i	·	-1.2
Clc1cncc(Cl)c1N/N=C/c1ccncc1	64	62*	26	i	61	-0.24
O=C(NCc1ccccn1)c1cc(-c2ccc(Cl)cc2)nc2ccccc12	79	-54	2	i	80	-0.1
COc1ccc(CCNC(=O)CSCc2ccc(C)cc2)cc1OC	·	3	0	i	·	·
Clc1cccc(/C=N\Nc2nccs2)c1	78	14	1	i	71	-2.1
c1ccc(SCCOCCN2CCc3ccccc3C2)cc1	75	-17	90*	i	74	-0.09
Cc1cccc(NC(=O)CSc2nc(-c3ccccc3)c(C#N)c(=O)[nH]2)c1C	98	·	-11	i	94	0.54
O=c1cc(CCl)nc2sc3ccccc3n12	·	·	41	i	·	0.28
CC1CC(NC(=O)CCn2c(=O)oc3ccccc32)CC(C)(C)C1 (stereo unspecified)	72	·	99*	i	75	-0.94
CCOC(=O)N1CCN(C(=O)c2ccc(NS(C)(=O)=O)cc2)CC1	87	-50	-2	i	79	·
COc1ccc2nc(C)cc(SCC(=O)O)c2c1	99	-7	7	i	101	-0.8
CCOC(=O)c1ccc(N/C=C/C(=O)C(C)(C)C)cc1	·	·	-1	i	·	0.92
O=C(N/N=C/c1ccc(O)cc1)c1cc(C23CC4CC(CC(C4)C2)C3)[nH]n1	·	·	·	·	·	-0.21
Cn1cccc1Cc1nnc(SCC(=O)Nc2cccc(F)c2)n1-c1ccc(F)cc1	93	·	4	i	83	-0.03
COc1ccc(NC(=O)c2cccc(-n3c(C)ccc3C)c2)c(OC)c1	12	26	63*	i	14	-0.59
O=C(CSc1nnc(-c2ccccc2Cl)o1)Oc1ccc(Br)cc1	0.7*	-359	3	i	0.9*	0.02
O=C(Nc1nc2c(s1)CCCC2)c1ccc2ncsc2c1	67	-43	28	i	74	-0.45
COc1cc(S(=O)(=O)Nc2ccc(C)cc2)ccc1NC(=O)c1ccncc1	85	-23	23	i	82	-0.53
C=CCNc1nc(N)c(C(=O)Nc2cc(C)on2)s1	89	13	9	i	89	-0.17
CC(=O)c1sc(NC(=O)c2c(F)cccc2F)nc1-c1ccccc1	·	5	-7	i	·	1.8
COc1ccc(CCNc2nc(N3CCOCC3)nc(N3CCOCC3)n2)cc1OC	90	50	17	i	98	·
CC(C)CN1CCN(Cc2nc(C(C)C)cs2)CC1CCO (stereo unspecified)	·	·	7	i	·	0.21
COc1ccc(C2=Nn3c(nnc3C3CCCCC3)SC2)cc1OC	55	14	50*	i	60	-1.3
COc1ccccc1NC(=O)Oc1ccc(NC(=O)c2ccco2)cc1	97	0	52*	i	89	·
O=C(NCc1cccnc1)c1cccc(F)c1	102	·	2	+	98	-0.46
SMILES	HCT116 PTEN-null	INS promoter inh	L major viab	Autophagy mod	HCT116 bCat-KO	Insulin prom up
CCOc1cc(S(=O)(=O)NCCN2CCOCC2)c(C)cc1C	90	-86	1	i	91	0.11
CN1CCN(C(=O)c2cc(-c3ccccc3)on2)CC1	104	69	70*	i	101	-0.11
COc1ccc(CCN(C)C(=O)CSc2nccn2C)cc1OC	111	-11	-3	i	99	-0.71
CCOC(=O)c1cc(CC)sc1NC(=O)C1CC(=O)NN1Cc1ccccc1 (stereo unspecified)	76	·	4	i	82	-0.85
Cc1cc(=O)[nH]c(N/N=C/c2c(C)nn(-c3ccccc3)c2C)n1	·	·	2	i	·	·
CCN(C(=O)COc1ccc(C)nc1[N+](=O)[O-])C1CCS(=O)(=O)C1 (stereo unspecified)	101	22	51*	i	97	0.12
CCS(=O)(=O)c1ccc(Sc2nncn2C)c([N+](=O)[O-])c1	·	54	4	i	·	-0.21
O=C1COc2ccc(C(=O)NCc3ccc4c(c3)OCO4)cc2N1	100	-36	-4	i	91	0.5
CCCCCCn1nc(C(=O)Nc2nc3c(s2)CCCC3)c2ccccc2c1=O	83	·	50*	i	81	-0.31
CCOc1ccc(C2/C(=C(\O)c3cccc(OC)c3)C(=O)C(=O)N2c2cc(C)on2)cc1OC (stereo unspecified)	98	-34	10	i	83	-0.22
CCn1c2ccccc2c2cc(NC(=O)Cc3ccc(S(=O)(=O)N4CCOCC4)s3)ccc21	57	-3	81*	i	60	-1.6
COc1cc(CNCc2ccco2)ccc1OCc1ccccc1	83	·	100*	i	92	?
CCOC(=O)CNC(=S)N(Cc1ccccc1)Cc1cccnc1	·	-7	15	i	·	0.71
CC(OC(=O)CNC(=O)c1ccc2c(c1)OCO2)C(=O)NCCC1=CCCCC1 (stereo unspecified)	84	·	-8	·	78	0.29
CCOc1ccc(NC(=S)N(CCCN2CCOCC2)Cc2cn(C)c3ccccc23)cc1	94	-31	60*	i	84	·
CC(=O)c1c(C)[nH]c(C(=O)Nc2nc(-c3ccc(-c4ccccc4)cc3)cs2)c1C	11	11	97*	i	12	-0.21
NNC(=O)c1nc(-c2ccccc2)n2c1CCCCC2	97	35	-8	i	91	·
Cc1ccc(/C=C/C(=O)c2nc3ccccc3[nH]2)cc1	2.7*	·	98*	i	2.5*	0.81
O=C(NCCc1ccccc1)C(=O)NCc1ccncc1	96	0	-6	i	96	-0.12
CCCCNC(=O)CSc1nc2cc3c(cc2c(=O)n1CCC(=O)NCCc1ccc(OC)c(OC)c1)OCO3	·	41	52*	i	·	-0.66
Cc1c(CN2CCC(CO)(Cc3cccc(C(F)(F)F)c3)CC2)c2ccccc2n1C	·	·	87*	i	·	-0.4
COCCCn1c(SCC(=O)NCc2ccco2)nc2sc3c(c2c1=O)CCC3	91	-86	51*	i	90	-0.2
COc1ccc(Cn2nnnc2C(c2cccnc2)N2CCN(c3ccc(O)cc3)CC2)cc1 (stereo unspecified)	102	-28	94*	i	89	0.41
O=C(NCCCN1CCc2ccccc2C1)Nc1ccc(Br)cc1	83	-6	95*	i	81	0.31
Cc1ccc2nc(-c3ccccn3)c(Nc3ccccc3C)n2c1	·	·	100*	i	·	-2.1
